Our source for the activity, activity change, negative = inhibition and Potency values is PubChem BioAssay (NCATS).

Calls of active or inactive are those of the source. The call rests on the fitted dose curve.
Potency means the concentration at half of the fitted maximal effect.

In one experiment the target is Catechol O-methyltransferase (Homo sapiens) (UniProt P21964). The experiment can be described thus: Confirmatory Screen for Target Class Profiling of Small Molecule Inhibitors of Methyltransferases (AID 1745852). On activity change, negative = inhibition: on the % scale 0 is the no-effect control and ±100 the full control effect. As to conditions: MTase-Glo luminescence, SAH detection, recombinant enzyme; measured here: COMT max response; stronger effect = lower value.
Sequence of Catechol O-methyltransferase (Homo sapiens) (P21964 whole entry, looked up): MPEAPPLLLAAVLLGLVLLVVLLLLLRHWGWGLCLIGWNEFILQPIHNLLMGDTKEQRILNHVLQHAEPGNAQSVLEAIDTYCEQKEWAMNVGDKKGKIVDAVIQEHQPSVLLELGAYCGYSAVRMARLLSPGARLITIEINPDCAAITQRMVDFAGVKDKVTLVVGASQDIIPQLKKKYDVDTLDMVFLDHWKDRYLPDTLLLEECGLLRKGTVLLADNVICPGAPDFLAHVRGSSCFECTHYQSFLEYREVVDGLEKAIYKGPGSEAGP
In the case of `CNC1CCc2ccccc21` (configuration not stated), the activity is -8.85%.
The same measure, in the same setting: the same measure for `NC(=O)c1ccc(N2CC3CCC(C2)N3CC(F)(F)F)nn1`: 10.2%.
The same measure, in the same setting: the same measure for `C=C[C@H]1CN2CC[C@H]1C[C@@H]2CNC(=O)Nc1ccc(Br)cc1`: 4.06%; for `CN(CCc1ccccn1)C[C@H]1CN2CC[C@H]1C[C@@H]2CNC(=O)Nc1ccsc1`: -2.73%.
The same measure, in the same setting: the same measure for `CC(=O)NC[C@H]1C[C@@H]2CCN1C[C@@H]2c1cc(-c2ccc3ccccc3c2)nn1C`: 4.95%; for `COc1ccc(-c2cc([C@H]3CN4CC[C@H]3C[C@@H]4CN)nc(C)n2)cc1OC`: 2.55%; for `CC(=O)c1cccc(NC(=O)NC[C@H]2C[C@@H]3CCN2C[C@@H]3c2cc(-c3ccc(F)cc3)nc(C)n2)c1`: 2.65%.
As to `CC[C@H]1CN2CC[C@H]1C[C@@H]2CNCc1ccc(-c2ccccc2)cc1`, the activity was 3.75%.
The same measure, in the same setting: next, `COc1ccc(-c2cc3c(cn2)CN(C)CCN3)cn1`: 1.58%.
The same measure, in the same setting: the same measure for `[Cl][Pt].[NH2-].[NH2-].c1ccncc1`: -4.9%.
As to `C[C@H]1CCCC(=O)CCC/C=C/c2cc(O)cc(O)c2C(=O)O1`, the activity was -93%.

For the next experiment, the target named is Guanidinoacetate N-methyltransferase (Homo sapiens) (UniProt Q14353). The experiment is described as above. The following applies: MTase-Glo luminescence, SAH detection, recombinant enzyme; activity change, negative = inhibition: at 85.7 µM (top of the series) unless noted.
Consider `CNC1CCc2ccccc21` (configuration not stated), for which the activity change, negative = inhibition came to 9.32% [at 114 µM].
Same read-out and setting: next, `NC(=O)c1ccc(N2CC3CCC(C2)N3CC(F)(F)F)nn1`: 9.09%.
In the case of `C=C[C@H]1CN2CC[C@H]1C[C@@H]2CNC(=O)Nc1ccc(Br)cc1`, the activity change, negative = inhibition is -0.845%.
On the same count and under the same terms, the same measure for `CN(CCc1ccccn1)C[C@H]1CN2CC[C@H]1C[C@@H]2CNC(=O)Nc1ccsc1`: 6.86%; for `CC(=O)NC[C@H]1C[C@@H]2CCN1C[C@@H]2c1cc(-c2ccc3ccccc3c2)nn1C`: 4.16%; for `COc1ccc(-c2cc([C@H]3CN4CC[C@H]3C[C@@H]4CN)nc(C)n2)cc1OC`: 1.77%.
Still for that read-out and setting: next, `CC(=O)c1cccc(NC(=O)NC[C@H]2C[C@@H]3CCN2C[C@@H]3c2cc(-c3ccc(F)cc3)nc(C)n2)c1`: 5.17% [at 57.3 µM].
On the same count and under the same terms, next, `CC[C@H]1CN2CC[C@H]1C[C@@H]2CNCc1ccc(-c2ccccc2)cc1`: 4.44%; `COc1ccc(-c2cc3c(cn2)CN(C)CCN3)cn1`: -1.54% [at 114 µM].
As for `[Cl][Pt].[NH2-].[NH2-].c1ccncc1`, the activity change, negative = inhibition came to 3.42% [at 57.3 µM].
Turning to `C[C@H]1CCCC(=O)CCC/C=C/c2cc(O)cc(O)c2C(=O)O1`, the Potency was 17.1 µM (active).
